The subject of the assay is MV4-11. Kind of assay: CellTox Green cytotoxicity fluorescence relative to DMSO vehicle (fold of vehicle RFU); higher = more cell death (loss of membrane integrity), active = 2 or more. How it is done: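 Paediatric AML cell lines (MV4-11, CMK, Kasumi-1; 4x10^4 cells/well, 96-well) treated with single compounds from the Selleckchem apoptosis library at 0.01, 0.1 and 1 µM. Cytotoxicity was read with CellTox Green (RFU, Ex 485/Em 520) at 24, 48 and 72 h and normalised to the 0.1% DMSO vehicle. Normalised RFU >= 2 was taken as a successful, cell-killing treatment.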

Unmarked numbers belong to inactive results.

Turning to `CN[C@@H]1C[C@H]2O[C@@](C)([C@@H]1OC)n1c3ccccc3c3c4c(c5c6ccccc6n2c5c31)C(=O)NC4` [Staurosporine], the “CellTox Green cytotoxicity fluorescence” value was 0.985 (0.01 µM, 24 h); 1.41 (0.01 µM, 48 h); 1.83 (0.01 µM, 72 h); 1.01 (0.1 µM, 24 h); 1.48 (0.1 µM, 48 h); 1.96 (0.1 µM, 72 h). The “CellTox Green cytotoxicity fluorescence” value reads like this: (1 µM, 24 h) 1.36; (1 µM, 48 h) 2.34 (active); (1 µM, 72 h) 2.42 (active).

For the origin of these results see the supplement of paper PMC7595190.
